Values joined by “and” are separate entries in the source; they are usually repeats but may differ in a detail not shown here. Identical values can stand only once. Inconclusive results are not listed. Entries that show only a call come without a potency. Active and inactive are the calls of the source. Unless noted, calls follow the shape of the full dose curve.
Experiments:
[1] = qHTS for Inhibitors of the Functional Ribonucleoprotein Complex (vRNP) of Lassa (LASV) Arenavirus: LASV Primary Screen - GLuc reporter signal (AID 1347082; calls by dose curve; tested in HEK293 reporter line; also: nearly all actives have a fitted effect of over 60% in size; also: potency is read from the fitted curve at half-maximal effect)
[2] = qHTS for Inhibitors of the Functional Ribonucleoprotein Complex (vRNP) of Lymphocytic Choriomeningitis Arenaviruses (LCMV): Viability assay - alamar blue signal for LCMV Primary Screen (AID 1347085; calls by dose curve; tested in HEK293 reporter line; also: nearly all actives have a fitted effect of over 80% in size; also: potency is read from the fitted curve at half-maximal effect)
[3] = target: Nucleoprotein (Lymphocytic choriomeningitis virus (strain Armstrong)) (UniProt P09992); assay: qHTS for Inhibitors of the Functional Ribonucleoprotein Complex (vRNP) of Lymphocytic Choriomeningitis Arenaviruses (LCMV): LCMV Primary Screen - GLuc reporter signal (AID 1347086); also: nearly all actives have a fitted effect of over 70% in size; also: potency is read from the fitted curve at half-maximal effect
Sequence of Nucleoprotein (Lymphocytic choriomeningitis virus (strain Armstrong)) (P09992 whole entry, looked up): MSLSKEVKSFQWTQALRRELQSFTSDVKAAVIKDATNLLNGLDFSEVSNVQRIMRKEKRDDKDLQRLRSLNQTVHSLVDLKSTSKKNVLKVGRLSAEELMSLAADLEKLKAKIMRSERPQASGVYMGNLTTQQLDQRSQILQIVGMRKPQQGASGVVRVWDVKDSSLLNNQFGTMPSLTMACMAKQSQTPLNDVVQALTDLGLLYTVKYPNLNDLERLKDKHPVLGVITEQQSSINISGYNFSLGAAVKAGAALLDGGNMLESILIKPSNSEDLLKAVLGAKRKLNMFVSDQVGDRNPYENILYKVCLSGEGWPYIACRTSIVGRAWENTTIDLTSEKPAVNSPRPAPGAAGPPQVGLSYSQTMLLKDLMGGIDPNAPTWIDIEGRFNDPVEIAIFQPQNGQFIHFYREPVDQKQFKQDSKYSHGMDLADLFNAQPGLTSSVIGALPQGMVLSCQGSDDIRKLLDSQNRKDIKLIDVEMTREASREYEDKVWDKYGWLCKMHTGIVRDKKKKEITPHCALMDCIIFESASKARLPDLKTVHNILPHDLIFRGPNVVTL

[4] = Cytotoxicity counterscreen for inhibitors of SARS-CoV-2 cell entry (AID 1645845); also: nearly all actives have a fitted effect of over 50% in size; also: potency is read from the fitted curve at half-maximal effect
Method in brief: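 48 h compound treatment (after 1 h preincubation), HEK293-ACE2 cells, 37 C/5% CO2; ATP luminescence endpoint; normalized to cell wells and media blanks.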

[5] = target: Alpha-galactosidase (Coffea arabica) (UniProt Q42656); assay: Counterscreen for Glucocerebrosidase Inhibitors: qHTS Assay for Coffee Bean alpha-Galactosidase at pH 4.5 (AID 957; active = well fitted curve in the direction sought with a large enough effect; an effect the other way counts as inactive or inconclusive)
Sequence of Alpha-galactosidase (Coffea arabica) (Q42656 whole entry, looked up): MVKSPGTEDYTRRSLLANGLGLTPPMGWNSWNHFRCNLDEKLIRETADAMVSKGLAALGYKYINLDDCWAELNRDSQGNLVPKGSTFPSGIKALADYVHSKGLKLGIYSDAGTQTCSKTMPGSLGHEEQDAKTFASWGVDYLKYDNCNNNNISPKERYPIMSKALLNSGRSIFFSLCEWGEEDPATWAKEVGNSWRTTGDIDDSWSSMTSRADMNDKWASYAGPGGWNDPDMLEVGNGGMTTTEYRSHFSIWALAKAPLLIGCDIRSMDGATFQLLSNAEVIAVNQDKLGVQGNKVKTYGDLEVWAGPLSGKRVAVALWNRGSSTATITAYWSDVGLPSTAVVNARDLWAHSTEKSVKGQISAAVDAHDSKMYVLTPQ
Method in brief: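 Green coffee bean enzyme (2 nM final) was incubated with compounds (0.7 nM to 77 uM) and 4-methylumbelliferyl alpha-D-galactopyranoside (80 uM final) in 50 mM citric acid, 0.005% Tween-20, pH 4.5, 20 min at room temperature; AC50 from Hill fits.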

[6] = target: Alpha-galactosidase (Coffea arabica) (UniProt Q42656); assay: Counterscreen for Glucocerebrosidase Inhibitors: qHTS Assay for Coffee Bean alpha-Galactosidase at pH 5.9 (AID 998; active = well fitted curve in the direction sought with a large enough effect; an effect the other way counts as inactive or inconclusive)
Method in brief: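 Compounds were titrated from 0.7 nM to 77 uM against green coffee bean alpha-galactosidase (2 nM) using 80 uM fluorogenic 4-methylumbelliferyl substrate. After 20 min at room temperature, reactions were stopped at pH 10 and read by fluorescence.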

[7] = Validation screen for inhibitors of Lassa infection (AID 463096)
[8] = Inducers of the Endoplasmic Reticulum Stress Response (ERSR) in human glioma: Validation (AID 504836; active = well fitted curve in the direction sought with a large enough effect; an effect the other way counts as inactive or inconclusive)
Method in brief: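 ERSR induction read as luciferase luminescence (Bright-Glo, 10 min at room temperature) in stably transfected human U87-MG glioma cells exposed to compounds for 16 h, using GRP78 as sensor.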

[9] = Primary qHTS to identify inhibitors of SARS-CoV-2 cell entry (AID 1645846); details: activity change, negative = inhibition: at 57.1 µM (top of the series) unless noted; also: nearly all actives have a fitted effect of over 45% in size
Method in brief: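 HEK293-ACE2 (Expi293F, stable hACE2), 1500 cells/well, o/n 37C; cpd 23 nL pin, 1 h; MLV-PP w/ SARS-CoV-2-S (Wuhan-Hu-1, Δ19 C-term); 48 h 37C; Bright-Glo luminescence; normalized vs S-PP and bald PP.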

[10] = Confirmatory qHTS to identify inhibitors of SARS-CoV-2 cell entry (AID 1645844); also: potency is read from the fitted curve at half-maximal effect; nearly all actives have a fitted effect of over 45% in size
Method in brief: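 Luminescence from a luciferase reporter, read 48 hr after pseudotyped-particle addition, gives entry signal, normalised to spike-bearing PP wells and bald PP lacking fusion protein wells. Cells are Expi293F stably expressing human ACE2, compound-pretreated 1 hr.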

[11] = VSVG counterscreen qHTS to identify inhibitors of SARS-CoV-2 cell entry (AID 1645847); also: potency is read from the fitted curve at half-maximal effect; nearly all actives have a fitted effect of over 65% in size
Method in brief: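 Expi293F/hACE2 cells, overnight plating; cpd 1 h, 37C/5% CO2; + VSV-G PP (MLV pseudotyping), 48 h; supernatant removed, Bright-Glo luciferase read. Norm: VSV-G PP and bald PP wells.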

[12] = Confirmatory qHTS for activators (rescue) of SARS-CoV-2 Cytopathic Effect (CPE) (AID 1508606); also: nearly all actives have a fitted effect of over 70% in size
[13] = target: Peroxisome proliferator-activated receptor delta (Homo sapiens) (UniProt Q03181); assay: qHTS assay for small molecule agonists of peroxisome proliferator-activated receptor delta signaling (AID 588534)
Sequence of Peroxisome proliferator-activated receptor delta (Homo sapiens) (Q03181 whole entry, looked up): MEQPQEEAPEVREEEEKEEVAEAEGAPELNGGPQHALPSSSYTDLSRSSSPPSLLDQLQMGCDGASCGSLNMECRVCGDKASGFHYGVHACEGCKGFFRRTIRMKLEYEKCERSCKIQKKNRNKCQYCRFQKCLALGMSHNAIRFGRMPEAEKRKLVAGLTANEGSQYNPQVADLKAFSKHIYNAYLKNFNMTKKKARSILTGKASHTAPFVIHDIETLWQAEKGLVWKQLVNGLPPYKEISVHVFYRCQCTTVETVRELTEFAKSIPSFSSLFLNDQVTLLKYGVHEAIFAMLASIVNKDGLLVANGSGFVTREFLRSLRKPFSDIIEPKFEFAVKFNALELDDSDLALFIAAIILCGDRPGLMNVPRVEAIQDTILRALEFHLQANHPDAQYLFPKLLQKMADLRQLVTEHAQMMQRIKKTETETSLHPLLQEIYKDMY
Method in brief: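 Cell-based beta-lactamase reporter assay run in agonist mode: cells seeded and incubated 5 hrs at 37 C, compounds added and incubated 18 hrs at 37 C. CCF4 dye fluorescence read after 2 hrs at RT; EC50 and efficacy from Hill fits.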

[14] = Primary qHTS for inhibitors of SARS-S pseudo-typed particle cell entry (AID 1479145); also: nearly all actives have a fitted effect of over 45% in size
[15] = Primary qHTS for Huh7 cytotoxicity: counterscreen for inhibitors of MERS-S pseudotyped particle cell entry (AID 1479147); details: outcome: dose series up to 57.1 µM unless noted
[16] = Primary qHTS for Vero E6 cytotoxicity: counterscreen for inhibitors of SARS-S pseudo-typed particle cell entry (AID 1479150); details: outcome: dose series up to 57.1 µM unless noted
[17] = qHTS for inhibitors of Rabies Virus screened against the NCATS CANVASS Library (AID 1347402)
[18] = qHTS Assay for Lipid Storage Modulators (AID 1519); details: Drosophila S3 cells, BODIPY lipid droplet/cell ratio, laser cytometry, cells loaded with oleic acid
Method in brief: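 Cells seeded at 5,000 per well were treated with compounds over a concentration series and loaded with oleic acid (400 uM, as added). Lipid droplet fluorescence (488 nm excitation, 500-530 nm channel) was read by laser-scanning cytometry and normalized to 20 uM Triacsin C.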

## C[C@]12CC[C@H]3C(=CCc4cc(O)ccc43)[C@@H]1CCC2=O
[1]
  Potency: inactive
[2]
  Potency: inactive
[3]
  Potency: inactive

## Clc1cc(Cl)cc(CNc2ncncc2-c2ccc3c(c2)OCO3)c1
[1]
  Potency: inactive
[2]
  Potency: inactive
[3]
  Potency: inactive
[4]
  Potency: inactive

## O=C1NC(=O)C(=Cc2ccc(-c3ccc(F)cc3)o2)S1
[1]
  Potency: inactive
[2]
  Potency: inactive
[3]
  Potency: inactive

## COc1cc2c(Nc3ccc(NC(=O)c4ccccc4)cc3)ncnc2cc1OCCCN1CCOCC1
[1]
  Potency: inactive
[2]
  Potency: inactive
[3]
  Potency: inactive
[4]
  Potency: 31.6 µM (active)

## COc1ccc(-c2oc3cc(OC)c(O)c(OC)c3c(=O)c2OC)cc1O
[1]
  Potency: inactive
[2]
  Potency: inactive
[3]
  Potency: inactive

## COc1cc2ncnc(Nc3cccc(Cl)c3)c2cc1OC
[5]
  outcome: inactive
[6]
  outcome: inactive
[7]
  Potency: inactive
[8]
  outcome: inactive
[1]
  Potency: inactive
[2]
  Potency: inactive
[3]
  Potency: inactive
[4]
  Potency: inactive
[9]
  activity change, negative = inhibition: 0.792%

## O=C(O)C1(Cc2cccc(Nc3nccs3)n2)CCC(Oc2cccc(Cl)c2F)CC1 (stereo not drawn)
[1]
  Potency: inactive
[2]
  Potency: inactive
[3]
  Potency: inactive
[10]
  Potency: 10.8 µM (active)
[11]
  Potency: 12.1 µM (active)

## Cn1cc(-c2ccncc2)c(-c2ccc(OCc3ccc4ccccc4n3)cc2)n1
[1]
  Potency: 21.7 µM (active)
[2]
  Potency: inactive
[3]
  Potency: 21.7 µM (active)
[12]
  Potency: inactive

## CC(=O)O[C@@]12CO[C@H]1C[C@H](O)[C@@]1(C)C(=O)[C@H](O)C3=C(C)[C@@H](OC(=O)C(O)[C@@H](NC(=O)OC(C)(C)C)c4ccccc4)C[C@@](O)([C@@H](OC(=O)c4ccccc4)[C@@H]21)C3(C)C (stereo partly drawn)
[1]
  Potency: inactive
[2]
  Potency: inactive
[3]
  Potency: inactive

## N[C@H](CSC(c1ccccc1)(c1ccccc1)c1ccccc1)C(=O)O
[1]
  Potency: inactive
[2]
  Potency: inactive
[3]
  Potency: inactive
[4]
  Potency: inactive
[9]
  activity change, negative = inhibition: -15.9%

## C=CC(=O)Nc1cc(NC(=O)c2ccc(C)c(NC(=O)c3ccno3)c2)cc(C(F)(F)F)c1
[1]
  Potency: inactive
[2]
  Potency: inactive
[3]
  Potency: inactive

## C[C@]12CC[C@@H]3c4ccc(O)cc4CC[C@H]3[C@@H]1CC[C@@H]2O
[5]
  outcome: inactive
[6]
  outcome: inactive
[7]
  Potency: inactive
[8]
  outcome: inactive
[13]
  Potency: inactive
[1]
  Potency: inactive
[2]
  Potency: inactive
[3]
  Potency: inactive
[14]
  Potency: inactive
[15]
  outcome: inactive
[16]
  outcome: inactive

## COc1c(O)cc(O)c2c(=O)cc(-c3ccccc3)oc12
[1]
  Potency: inactive
[2]
  Potency: inactive
[3]
  Potency: inactive
[17]
  outcome: inactive

## C=CCc1ccc(O)c(-c2ccc(O)c(CC=C)c2)c1
[1]
  Potency: inactive
[2]
  Potency: inactive
[3]
  Potency: inactive

## CC(C)n1cnc2c(NCCc3ccc(O)cc3)nc(-c3csc4ccccc34)nc21
[1]
  Potency: inactive
[2]
  Potency: inactive
[3]
  Potency: inactive
[4]
  Potency: inactive
[9]
  activity change, negative = inhibition: -45.8%

## C=C1C[C@H](OC(=O)C(C)(O)CCl)C2C(=C)C(=O)O[C@@H]2C2C1C[C@H](O)[C@]2(O)CCl (stereo partly drawn)
[1]
  Potency: inactive
[2]
  Potency: inactive
[3]
  Potency: inactive

## Nc1ncnc2c1nc(Cl)n2[C@@H]1O[C@H](CO)[C@@H](O)[C@@H]1O
[1]
  Potency: inactive
[2]
  Potency: inactive
[3]
  Potency: inactive
[4]
  Potency: inactive

## C[C@]12CC[C@@H]3c4ccc(O)cc4CC[C@H]3[C@H]1[C@@H](O)[C@@H](O)[C@H]2O
[1]
  Potency: inactive
[2]
  Potency: inactive
[3]
  Potency: inactive
[4]
  Potency: inactive
[9]
  Potency: inactive

## CCN(CCO)CCCOc1ccc2c(Nc3cc(CC(=O)Nc4cccc(F)c4)[nH]n3)ncnc2c1
[1]
  Potency: inactive
[2]
  Potency: inactive
[3]
  Potency: inactive
[4]
  Potency: inactive
[9]
  activity change, negative = inhibition: -58.3%

## O=c1[nH]nc(OCCCc2ccc(Cl)cc2)c(NCc2cccnc2)c1Br
[1]
  Potency: inactive
[2]
  Potency: inactive
[3]
  Potency: inactive
[4]
  Potency: inactive
[9]
  activity change, negative = inhibition: -25.1%

## COc1cc(OC)c(NC(=O)Nc2cc(C)on2)cc1Cl
[1]
  Potency: inactive
[2]
  Potency: inactive
[3]
  Potency: inactive
[4]
  Potency: inactive
[9]
  activity change, negative = inhibition: -15.8%

## Cc1nc(NC(=O)N2CCC[C@@H]2C(N)=O)sc1-c1csc(C(C)(C)C)n1
[1]
  Potency: inactive
[2]
  Potency: inactive
[3]
  Potency: inactive

## COc1cc2c(c(OC)c1OC)-c1ccc(OC)c(=O)cc1[C@@H](NC=O)CC2
[1]
  Potency: 35.5 µM (active)
[2]
  Potency: inactive
[3]
  Potency: inactive

## O=C1OC(=O)C2C3CCC(O3)C12 (stereo not drawn)
[18]; at 57.5 µM (top of the series)
  activity change, negative = inhibition: 0.66% (inactive) and -7.44% (inactive)
[18]; measured here: cell count channel max response
  max response: -1.46% and -29.7%
[18]; measured here: lipid channel max response
  max response: 1.23% and -36.1%
[7]
  Potency: inactive
[8]
  outcome: inactive
[1]
  Potency: inactive
[2]
  Potency: 12.6 µM (active)

## FC(F)(F)c1ccc(C=Cc2nc(COc3ccc(CCCCn4ccnn4)cc3)co2)cc1
[1]
  Potency: 0.0432 µM (active)
[3]
  Potency: 0.0217 µM (active)

## C[C@H]1C/C=C/[C@@H]2[C@@H]3O[C@]3(C)[C@@H](C)[C@H]3[C@H](Cc4ccccc4)NC(=O)[C@]32OC(=O)O/C=C/[C@](C)(O)C1=O
[1]
  Potency: inactive
[3]
  Potency: inactive

Reference: PubChem BioAssay (NCATS)
